Unmarked numbers belong to inactive results. No rule for the calls is given here.
test system: HIV-1 nucleocapsid protein NCp7 (binding to TG oligonucleotide); assay: HIV Nucleocapsid (AID 346); conditions: HIV-1 NC / fluorescein-TGTGTGTG probe, fluorescence polarization;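 also: potency is for inhibitors that block NC binding and lower polarization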
Method: NCGC Assay Overview: HIV-1 nucleocapsid protein (HIV-1 NC) is a small (6.5 kDa) basic zinc-finger protein which participates in packaging of viral genomic RNA. The spacing and metal-chelating residues (3 Cys, 1 His) of the Cys-X2-Cys-X4-His-X4-Cys Zn fingers are conserved among all known retroviruses (J. Med. Chem. 1998, 41, 1371-1381). HIV-1 NC was assayed for its binding to the consensus sequence single-stranded 5'-TGTGTGTG. […] High salt was included to increase the stringency of binding and inhibitor screen. Reducing agents and zinc were present to stabilize the nucleocapsid zinc-finger protein.
NCGC Assay Protocol Summary: Buffer. Hepes pH 7.5, 250mM NaCl, 1uM ZnCl2. 0.004% polyethylene glycol 20000. TCEP (100 uM) and 2-Mercaptoethanol (5 mM), added fresh the day of the experiment. Reagents/Controls. 10 nM TG4xF only in columns 3 and 4 as negative control. 10 nM TG4xF/100 nM HIV-1 NC in columns 1, 2, 5-48. Titration of control compound NSC-13778 (from 20 mM, then 1:2) pin-transferred to column 2. Assay Steps. Two uL of reagents were dispensed to 1536-well Kalypsys black plates. The plates were centrifuged for 1 min at 1000 rpm. Compounds and controls (20 nL) were transferred via Kalypsys PinTool. The plates were incubated for 1 hr at room temperature, and then read on ViewLux (Perkin-Elmer). High-throughput CCD imager using fluorescein polarization filter set and 45 seconds exposure time.
Potency is read from the fitted curve at half-maximal effect.

Row | Compound | Potency [µM]
1 | CS(=O)(=O)N1CCC2(CCN(c3ccncc3)CC2)CC1 | > 20
2 | COC(=O)N1CCC2(CCN(Cc3ccccc3)CC2)CC1 | > 20
3 | O=C(Nc1cccc(F)c1)N1CCCC2(CCN(C(=O)c3cnccn3)CC2)C1 | > 20
4 | CC(C)NC(=O)N1CC[C@@]2(CCCN(C(=O)Oc3ccccc3)C2)C1 | > 20
5 | COc1ccc2[nH]cc(CCNc3ccnc(-c4ccc5c(c4)OCO5)n3)c2c1 | > 20
6 | CCNc1ncc2nc(CCc3ccccc3)c(=O)n(CCC#N)c2n1 | > 20
7 | COCCNc1ncnc2ccc(-c3cccc(NS(C)(=O)=O)c3)cc12 | > 20
8 | COc1ccc(NC(=O)N2CCC3(CC2)CCN(C(=O)c2cccc(F)c2)CC3)cc1 | > 20
9 | CNc1ncnc2ccc(-c3ccccc3OC)cc12 | > 20
10 | O=C(Nc1cccc(F)c1)N1CC[C@@]2(CCCN(C(=O)c3cccc(F)c3)C2)C1 | > 20
11 | O=C(Nc1ccccc1)N1CCC2(CC1)CCN(C(=O)c1cccc(F)c1)CC2 | > 20
12 | O=C(c1cccc(F)c1)N1CCC[C@@]2(CCN(c3ccccn3)C2)C1 | > 20
13 | O=C(Oc1ccccc1)N1CCC2(CCCN(c3ccccn3)C2)CC1 | > 20
14 | CN1CCN(c2ncc3nc(-c4cccs4)c(=O)n(Cc4cccs4)c3n2)CC1 | > 20
15 | CN(C)c1ccc(-c2cncnc2NCc2cccnc2)cc1 | > 20
16 | COc1ccc2[nH]cc(CCNc3nc(-c4ccccc4CN(C)C)nc4ccccc34)c2c1 | > 20
17 | CC(=O)N1CCC2(CCCN(c3ncccn3)C2)CC1 | > 20
18 | O=C(c1ccco1)N1CCC2(CC1)CCN(c1ccncc1)CC2 | > 20
19 | COCCn1c(=O)c(-c2cc(F)cc(F)c2)nc2cnc(Oc3ccccc3)nc21 | > 20
20 | CN1CCN(c2ncc3nc(-c4cc(F)cc(F)c4)c(=O)n(CCc4ccccc4)c3n2)CC1 | > 20

Row | Compound | Potency [µM]
21 | COCCNc1ncnc2ccc(-c3ccc(N(C)C)cc3)cc12 | > 20
22 | Cn1cccc1C(=O)N1CCC2(CCN(Cc3ccccc3)CC2)CC1 | > 20
23 | COc1ccccc1CCn1c(=O)c(-c2ccccc2)nc2cncnc21 | > 20
24 | O=C(Oc1ccccc1)N1CCC2(CCCN(c3cccc(-c4ccccc4)c3)C2)CC1 | > 20
25 | O=C(c1cccc(F)c1)N1CCC2(CC1)CCN(C(c1ccccc1)c1ccccc1)CC2 | > 20
26 | COCCn1c(=O)c(C)nc2cnc(OC)nc21 | > 20
27 | O=C(Nc1cccc(F)c1)N1CCC2(CC1)CCN(S(=O)(=O)c1ccccc1)CC2 | > 20
28 | Cc1noc(C)c1C(=O)N1CCC2(CCCN(c3ccncc3)C2)CC1 | > 20
29 | O=C(c1ccncc1)N1CCC[C@@]2(CCN(c3cccc(-c4ccccc4)c3)C2)C1 | > 20
30 | COc1ccc(-n2c(=O)c(-c3cccs3)nc3cnc(N4CCOCC4)nc32)cc1 | > 4
31 | Clc1ccccc1-c1ccc2ncnc(N3CCNCC3)c2c1 | > 20
32 | CS(=O)(=O)Nc1cccc(-c2nccc(NCc3ccccc3)n2)c1 | > 20
33 | CN(C)C(=O)c1ccc(-c2nccc(-n3ccnc3)n2)cc1 | > 20
34 | COc1ccc(CNc2cc(-c3ccccc3CN(C)C)ncn2)c(OC)c1 | > 20
35 | COC(=O)N1CCC2(CC1)CN(C(=O)Nc1cccc(C#N)c1)C2 | > 20
36 | CN(C)c1ncc2nc(-c3cc(F)cc(F)c3)c(=O)n(C3CC3)c2n1 | > 20
37 | COC(=O)N1CCC2(CCCN(C(=O)Nc3cccc(F)c3)C2)CC1 | > 20
38 | CS(=O)(=O)N1CCC2(CC1)CN(c1ccc(-c3ccccc3)cc1)C2 | > 20
39 | CS(=O)(=O)Nc1cccc(-c2nccc(NCc3cccs3)n2)c1 | > 20
40 | c1nc(NC2CCNCC2)c2cc(-c3ccc4c(c3)OCO4)ccc2n1 | > 20

— PubChem BioAssay (NCATS)
